{
  "source": "the supplement of paper PMC11732987",
  "about": "“Enantioselective OTUD7B fragment discovery through chemoproteomics screening and high-throughput optimisation” (Communications Chemistry, 2025)",
  "test_in_all_cases": "log2 ratio of Biotin-Ahx-Ub-VS probe labelling (fragment/DMSO); higher = less target engagement (more negative = stronger competition), active = hit call of the paper (q ≤ 0.05, log2 ratio ≤ -1)",
  "settings_in_all_cases": "compound concentration: 200 uM; treatment time: 3 h",
  "key": {"[1]": {"target": "USP9X (UniProt Q93008)", "procedure,_shortened": "(§1)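 Labelled DUBs from HEK293T lysate were NeutrAvidin-enriched, digested with LysC and trypsin, and run by diaPASEF LC-MS/MS. Before that, each 495 µg sample in Tris/CHAPS/IGEPAL buffer with protease inhibitors was treated in triplicate with fragment at 200 µM or vehicle for 3 h, then with Biotin-Ahx-Ub-VS at 0.5 µM final for 1 h. Values are average log2 ratios of fragment over vehicle by unpaired t-test, based on global-median-normalised Spectronaut label-free quantities from proteins with ≥2 unique peptides.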"}, "[2]": {"target": "UniProt O00487", "sequence (O00487 whole entry)": "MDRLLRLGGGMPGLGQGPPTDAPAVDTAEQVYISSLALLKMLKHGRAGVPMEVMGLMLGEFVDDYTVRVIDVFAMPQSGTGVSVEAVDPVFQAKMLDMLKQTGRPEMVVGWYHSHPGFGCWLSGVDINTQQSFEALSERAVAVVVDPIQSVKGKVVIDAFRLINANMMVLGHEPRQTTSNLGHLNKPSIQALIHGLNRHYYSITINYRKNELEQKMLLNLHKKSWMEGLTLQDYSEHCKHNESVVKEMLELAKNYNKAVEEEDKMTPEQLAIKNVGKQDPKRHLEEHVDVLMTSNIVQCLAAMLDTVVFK", "procedure,_shortened": "as §1"}, "[3]": {"target": "UniProt O00507", "sequence (O00507 whole entry)": "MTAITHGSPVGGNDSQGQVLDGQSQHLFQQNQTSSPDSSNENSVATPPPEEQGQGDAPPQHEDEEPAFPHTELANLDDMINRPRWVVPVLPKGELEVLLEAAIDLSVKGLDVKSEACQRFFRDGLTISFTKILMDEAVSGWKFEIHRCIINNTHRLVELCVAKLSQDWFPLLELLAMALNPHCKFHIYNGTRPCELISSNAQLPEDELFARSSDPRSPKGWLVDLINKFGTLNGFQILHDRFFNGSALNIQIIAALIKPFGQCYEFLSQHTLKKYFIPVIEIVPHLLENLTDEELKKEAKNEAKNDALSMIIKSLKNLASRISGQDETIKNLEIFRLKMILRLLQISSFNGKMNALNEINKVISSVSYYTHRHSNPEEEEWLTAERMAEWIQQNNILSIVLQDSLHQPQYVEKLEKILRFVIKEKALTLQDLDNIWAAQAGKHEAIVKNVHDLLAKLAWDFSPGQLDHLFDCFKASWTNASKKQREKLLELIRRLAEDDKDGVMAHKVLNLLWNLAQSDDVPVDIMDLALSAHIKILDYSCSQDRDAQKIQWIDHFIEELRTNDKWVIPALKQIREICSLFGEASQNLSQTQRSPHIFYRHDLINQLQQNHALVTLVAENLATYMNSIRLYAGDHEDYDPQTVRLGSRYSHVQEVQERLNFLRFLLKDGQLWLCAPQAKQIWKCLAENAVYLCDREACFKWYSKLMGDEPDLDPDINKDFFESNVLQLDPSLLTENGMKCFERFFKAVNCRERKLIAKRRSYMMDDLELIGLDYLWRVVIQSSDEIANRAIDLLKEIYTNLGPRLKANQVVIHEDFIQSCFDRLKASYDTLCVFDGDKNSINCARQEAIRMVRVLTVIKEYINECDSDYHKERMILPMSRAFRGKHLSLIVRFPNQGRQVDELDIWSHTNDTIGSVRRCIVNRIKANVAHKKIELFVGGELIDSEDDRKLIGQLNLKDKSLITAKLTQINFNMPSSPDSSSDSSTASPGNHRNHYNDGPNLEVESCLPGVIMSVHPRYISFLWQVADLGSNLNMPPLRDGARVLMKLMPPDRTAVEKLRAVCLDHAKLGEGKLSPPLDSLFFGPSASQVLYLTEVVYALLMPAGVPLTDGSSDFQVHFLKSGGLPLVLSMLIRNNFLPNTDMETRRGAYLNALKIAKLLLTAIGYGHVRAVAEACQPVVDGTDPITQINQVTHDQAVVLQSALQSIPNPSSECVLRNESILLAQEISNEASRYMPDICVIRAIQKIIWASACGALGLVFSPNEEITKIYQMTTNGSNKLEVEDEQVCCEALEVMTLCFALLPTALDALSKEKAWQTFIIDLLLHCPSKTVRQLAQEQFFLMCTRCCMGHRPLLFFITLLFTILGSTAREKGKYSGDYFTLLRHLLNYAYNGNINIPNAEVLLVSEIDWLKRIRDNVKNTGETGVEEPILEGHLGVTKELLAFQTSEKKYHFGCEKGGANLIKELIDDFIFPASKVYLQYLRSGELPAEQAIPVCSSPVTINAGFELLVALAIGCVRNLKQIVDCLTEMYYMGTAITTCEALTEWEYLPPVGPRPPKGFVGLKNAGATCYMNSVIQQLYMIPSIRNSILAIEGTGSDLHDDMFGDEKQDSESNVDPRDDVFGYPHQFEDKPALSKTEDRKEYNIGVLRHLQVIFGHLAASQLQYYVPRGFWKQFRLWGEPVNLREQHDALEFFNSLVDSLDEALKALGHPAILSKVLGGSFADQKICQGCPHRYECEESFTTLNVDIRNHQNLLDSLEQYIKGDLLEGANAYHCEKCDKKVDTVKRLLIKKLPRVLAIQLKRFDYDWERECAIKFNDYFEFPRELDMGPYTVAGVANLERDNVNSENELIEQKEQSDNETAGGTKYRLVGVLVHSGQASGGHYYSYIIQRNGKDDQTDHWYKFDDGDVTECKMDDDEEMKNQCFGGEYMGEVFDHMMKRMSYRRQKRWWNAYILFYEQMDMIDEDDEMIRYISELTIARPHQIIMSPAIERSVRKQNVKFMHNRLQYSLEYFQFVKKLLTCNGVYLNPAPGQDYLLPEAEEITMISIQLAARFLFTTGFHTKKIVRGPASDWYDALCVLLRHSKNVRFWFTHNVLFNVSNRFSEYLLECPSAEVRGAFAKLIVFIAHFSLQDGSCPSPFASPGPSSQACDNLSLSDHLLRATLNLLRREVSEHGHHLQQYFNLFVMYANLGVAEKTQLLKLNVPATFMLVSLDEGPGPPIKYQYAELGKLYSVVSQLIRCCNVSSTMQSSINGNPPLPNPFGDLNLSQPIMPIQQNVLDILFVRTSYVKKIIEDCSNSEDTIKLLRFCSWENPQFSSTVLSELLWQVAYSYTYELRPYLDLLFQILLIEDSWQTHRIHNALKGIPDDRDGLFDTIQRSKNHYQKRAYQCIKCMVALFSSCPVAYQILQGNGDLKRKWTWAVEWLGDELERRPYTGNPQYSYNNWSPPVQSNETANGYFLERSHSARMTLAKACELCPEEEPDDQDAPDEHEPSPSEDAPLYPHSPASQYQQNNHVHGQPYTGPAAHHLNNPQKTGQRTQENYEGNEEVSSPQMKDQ", "procedure,_shortened": "as §1"}, "[4]": {"target": "UniProt P51784", "sequence (P51784 whole entry)": "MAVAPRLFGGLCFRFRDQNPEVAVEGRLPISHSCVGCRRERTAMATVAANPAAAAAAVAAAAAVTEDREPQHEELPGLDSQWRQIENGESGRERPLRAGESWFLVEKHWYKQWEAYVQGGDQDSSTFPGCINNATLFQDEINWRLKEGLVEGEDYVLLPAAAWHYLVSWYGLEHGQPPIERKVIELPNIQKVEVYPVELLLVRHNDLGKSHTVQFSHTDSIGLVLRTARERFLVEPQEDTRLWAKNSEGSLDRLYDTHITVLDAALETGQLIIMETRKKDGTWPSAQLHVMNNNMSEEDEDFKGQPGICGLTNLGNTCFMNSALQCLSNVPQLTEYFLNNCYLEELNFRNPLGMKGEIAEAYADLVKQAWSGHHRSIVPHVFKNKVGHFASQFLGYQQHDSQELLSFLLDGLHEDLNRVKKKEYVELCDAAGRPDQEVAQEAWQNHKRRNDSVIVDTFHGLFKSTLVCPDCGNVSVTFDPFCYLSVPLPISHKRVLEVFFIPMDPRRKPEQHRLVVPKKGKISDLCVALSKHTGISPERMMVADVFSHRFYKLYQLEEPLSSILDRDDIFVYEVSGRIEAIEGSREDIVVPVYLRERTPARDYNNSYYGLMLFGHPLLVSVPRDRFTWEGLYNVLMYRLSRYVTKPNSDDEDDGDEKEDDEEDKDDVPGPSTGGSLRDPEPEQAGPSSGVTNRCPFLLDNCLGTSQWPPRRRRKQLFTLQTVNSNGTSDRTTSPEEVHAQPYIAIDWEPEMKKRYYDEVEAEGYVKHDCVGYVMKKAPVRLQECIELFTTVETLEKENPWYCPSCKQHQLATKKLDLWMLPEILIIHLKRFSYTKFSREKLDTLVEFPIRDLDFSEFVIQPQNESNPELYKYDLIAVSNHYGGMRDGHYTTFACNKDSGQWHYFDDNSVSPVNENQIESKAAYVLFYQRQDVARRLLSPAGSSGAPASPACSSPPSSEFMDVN", "procedure,_shortened": "as §1"}, "[5]": {"target": "T1, UniProt Q5T2D3", "T1 sequence (whole entry)": "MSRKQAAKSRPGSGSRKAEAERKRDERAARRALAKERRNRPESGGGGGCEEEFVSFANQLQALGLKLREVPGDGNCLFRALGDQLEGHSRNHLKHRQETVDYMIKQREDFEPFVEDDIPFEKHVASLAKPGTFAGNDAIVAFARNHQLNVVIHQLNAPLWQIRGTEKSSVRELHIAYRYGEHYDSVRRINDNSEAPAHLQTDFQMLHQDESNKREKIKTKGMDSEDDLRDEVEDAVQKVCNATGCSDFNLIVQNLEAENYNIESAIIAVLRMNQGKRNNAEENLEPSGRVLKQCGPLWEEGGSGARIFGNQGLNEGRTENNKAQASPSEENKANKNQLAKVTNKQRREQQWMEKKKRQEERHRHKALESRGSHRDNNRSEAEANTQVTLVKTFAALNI", "procedure,_shortened": "as §1"}, "[6]": {"target": "T2, UniProt Q8TE49", "T2 sequence (whole entry)": "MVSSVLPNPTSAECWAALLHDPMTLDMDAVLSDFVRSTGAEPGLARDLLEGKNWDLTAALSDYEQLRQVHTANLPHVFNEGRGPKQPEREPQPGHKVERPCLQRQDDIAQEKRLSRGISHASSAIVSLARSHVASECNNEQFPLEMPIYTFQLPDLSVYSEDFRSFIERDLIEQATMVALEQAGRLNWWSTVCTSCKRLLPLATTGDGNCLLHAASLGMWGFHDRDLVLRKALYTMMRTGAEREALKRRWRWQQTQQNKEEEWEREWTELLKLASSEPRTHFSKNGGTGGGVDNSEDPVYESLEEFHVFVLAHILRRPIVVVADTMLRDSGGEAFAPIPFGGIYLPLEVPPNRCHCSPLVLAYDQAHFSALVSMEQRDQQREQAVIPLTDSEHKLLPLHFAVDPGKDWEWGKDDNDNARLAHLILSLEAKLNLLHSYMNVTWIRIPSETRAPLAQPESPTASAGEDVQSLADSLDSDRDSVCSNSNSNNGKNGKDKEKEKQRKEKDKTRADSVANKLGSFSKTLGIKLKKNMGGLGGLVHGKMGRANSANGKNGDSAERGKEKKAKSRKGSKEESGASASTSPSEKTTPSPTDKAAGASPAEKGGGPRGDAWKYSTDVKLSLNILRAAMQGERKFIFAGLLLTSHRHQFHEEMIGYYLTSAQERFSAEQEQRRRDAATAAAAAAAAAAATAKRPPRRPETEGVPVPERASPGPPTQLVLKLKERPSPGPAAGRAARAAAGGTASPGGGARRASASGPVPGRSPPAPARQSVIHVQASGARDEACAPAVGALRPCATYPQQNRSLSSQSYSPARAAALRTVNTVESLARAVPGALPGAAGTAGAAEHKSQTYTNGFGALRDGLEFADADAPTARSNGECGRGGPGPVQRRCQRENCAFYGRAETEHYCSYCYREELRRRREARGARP", "procedure,_shortened": "as §1"}, "[7]": {"target": "T3, UniProt Q9P2H5", "T3 sequence (whole entry)": "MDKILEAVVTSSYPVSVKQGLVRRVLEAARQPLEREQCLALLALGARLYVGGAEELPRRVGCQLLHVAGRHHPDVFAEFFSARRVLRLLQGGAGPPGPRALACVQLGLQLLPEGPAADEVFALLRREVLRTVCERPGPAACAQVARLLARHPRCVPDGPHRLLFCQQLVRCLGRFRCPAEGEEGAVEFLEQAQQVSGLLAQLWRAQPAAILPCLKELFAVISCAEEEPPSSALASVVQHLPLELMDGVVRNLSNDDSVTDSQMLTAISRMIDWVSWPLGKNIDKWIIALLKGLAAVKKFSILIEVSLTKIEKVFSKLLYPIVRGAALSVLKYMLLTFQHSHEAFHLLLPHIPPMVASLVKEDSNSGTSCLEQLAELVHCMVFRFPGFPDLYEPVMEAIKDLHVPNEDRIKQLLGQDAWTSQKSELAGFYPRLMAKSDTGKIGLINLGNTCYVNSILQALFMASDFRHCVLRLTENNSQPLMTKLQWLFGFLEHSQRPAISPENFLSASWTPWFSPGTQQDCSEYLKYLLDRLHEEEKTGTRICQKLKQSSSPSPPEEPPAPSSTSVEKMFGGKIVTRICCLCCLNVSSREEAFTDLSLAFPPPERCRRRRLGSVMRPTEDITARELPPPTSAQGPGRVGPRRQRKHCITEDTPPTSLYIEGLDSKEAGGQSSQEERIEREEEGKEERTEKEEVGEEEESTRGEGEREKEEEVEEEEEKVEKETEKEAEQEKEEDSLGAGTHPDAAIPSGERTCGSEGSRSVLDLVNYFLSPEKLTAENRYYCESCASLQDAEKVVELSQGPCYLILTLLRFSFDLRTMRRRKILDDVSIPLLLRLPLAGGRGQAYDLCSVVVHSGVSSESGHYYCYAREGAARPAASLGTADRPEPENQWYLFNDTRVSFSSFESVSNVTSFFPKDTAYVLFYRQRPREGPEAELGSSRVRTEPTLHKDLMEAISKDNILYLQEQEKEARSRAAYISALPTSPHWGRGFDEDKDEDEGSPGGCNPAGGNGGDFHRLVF", "procedure,_shortened": "as §1"}, "[8]": {"target": "T4, UniProt Q9UGI0", "T4 sequence (whole entry)": "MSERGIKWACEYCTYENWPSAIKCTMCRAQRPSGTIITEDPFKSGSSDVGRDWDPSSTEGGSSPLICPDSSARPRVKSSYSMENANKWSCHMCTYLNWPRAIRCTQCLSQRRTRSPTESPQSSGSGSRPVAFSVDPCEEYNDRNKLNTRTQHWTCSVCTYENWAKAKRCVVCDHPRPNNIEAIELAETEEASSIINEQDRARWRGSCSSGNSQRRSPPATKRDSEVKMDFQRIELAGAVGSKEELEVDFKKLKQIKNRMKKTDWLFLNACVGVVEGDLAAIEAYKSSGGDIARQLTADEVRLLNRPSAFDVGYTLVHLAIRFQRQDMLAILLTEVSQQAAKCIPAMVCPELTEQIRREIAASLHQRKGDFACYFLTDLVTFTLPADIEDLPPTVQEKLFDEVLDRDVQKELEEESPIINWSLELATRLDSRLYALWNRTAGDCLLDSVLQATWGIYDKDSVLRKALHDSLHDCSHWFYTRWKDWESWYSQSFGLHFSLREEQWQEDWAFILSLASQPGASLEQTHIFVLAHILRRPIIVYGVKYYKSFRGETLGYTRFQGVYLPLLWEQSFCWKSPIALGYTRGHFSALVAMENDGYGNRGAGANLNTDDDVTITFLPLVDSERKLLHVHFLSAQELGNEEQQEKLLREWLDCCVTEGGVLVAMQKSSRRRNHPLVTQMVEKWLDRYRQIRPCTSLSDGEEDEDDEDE", "procedure,_shortened": "as §1"}, "[9]": {"target": "T5, YOD1 (UniProt Q5VVQ6)", "T5 sequence (whole entry)": "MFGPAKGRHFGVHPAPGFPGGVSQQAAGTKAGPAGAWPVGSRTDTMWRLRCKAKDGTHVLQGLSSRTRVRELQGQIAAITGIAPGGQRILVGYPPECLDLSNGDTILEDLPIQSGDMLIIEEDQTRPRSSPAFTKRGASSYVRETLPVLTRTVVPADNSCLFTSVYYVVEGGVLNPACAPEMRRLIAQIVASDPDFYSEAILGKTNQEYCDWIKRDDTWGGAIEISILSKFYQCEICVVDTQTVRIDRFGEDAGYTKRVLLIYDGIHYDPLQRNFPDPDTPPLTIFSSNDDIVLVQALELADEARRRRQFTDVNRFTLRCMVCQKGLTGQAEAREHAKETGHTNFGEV", "procedure,_shortened": "as §1"}},
  "note": "Values without a mark were called inactive.",
  "data": [
    {"molecule": "Cc1ccccc1CN(C)C(=O)CCl", "values": [
      {"measurement": "log2 ratio of Biotin-Ahx-Ub-VS probe labelling", "setting": "[1]", "result": -0.836},
      {"measurement": "log2 ratio of Biotin-Ahx-Ub-VS probe labelling", "setting": "[2]", "result": -0.14},
      {"measurement": "log2 ratio of Biotin-Ahx-Ub-VS probe labelling", "setting": "[3]", "result": "-1.06 (active)"},
      {"measurement": "log2 ratio of Biotin-Ahx-Ub-VS probe labelling", "setting": "[4]", "result": -0.62},
      {"measurement": "log2 ratio of Biotin-Ahx-Ub-VS probe labelling", "setting": "[5]", "result": -0.704},
      {"measurement": "log2 ratio of Biotin-Ahx-Ub-VS probe labelling", "setting": "[6]", "result": "-1.06 (active)"},
      {"measurement": "log2 ratio of Biotin-Ahx-Ub-VS probe labelling", "setting": "[7]", "result": -0.712},
      {"measurement": "log2 ratio of Biotin-Ahx-Ub-VS probe labelling", "setting": "[8]", "result": "-1.3 (active)"},
      {"measurement": "log2 ratio of Biotin-Ahx-Ub-VS probe labelling", "setting": "[9]", "result": -0.638}
    ]}
  ]
}
